# Laboratory results published in the supplement of paper PMC4466140.
# Columns and labels:
# Experiment in all cases: SPOT peptide array binding signal intensity (averaged, normalized) (arbitrary units (background-subtracted, floor 0; scale differs between SH3 domains)); higher = stronger binding of the SH3 domain to the peptide
# AgAbp1 = biological target: AgAbp1
# Method in brief: (§1)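 SH3 domains from four yeast species were expressed as GST fusions in E. coli BL21(DE3) and purified on glutathione Sepharose. Each was incubated at 10 μg/ml overnight at 4°C in TBS-based blocking buffer on cellulose membranes bearing synthetic 15-mer peptides, in which serines replaced cysteines. Bound protein was detected with anti-GST antibody, an HRP anti-mouse secondary and luminol, then imaged and quantified with Genespotter. The binding signal is the normalized, background-subtracted spot intensity averaged over replicates, in arbitrary units that are not the same from one domain to another.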
# AgBbc1 = biological target: AgBbc1
# Method in brief: as §1
# AgBem1-D1 = biological target: AgBem1-D1
# Method in brief: as §1
# AgBzz1-D1 = biological target: AgBzz1-D1
# Method in brief: as §1
# AgBzz1-D2 = biological target: AgBzz1-D2
# Method in brief: as §1
# AgCyk3 = biological target: AgCyk3
# Method in brief: as §1
# AgFus1 = biological target: AgFus1
# Method in brief: as §1
# AgHof1 = biological target: AgHof1
# Method in brief: as §1
# AgHse1 = biological target: AgHse1
# Method in brief: as §1
# AgLsb1 = biological target: AgLsb1
# Method in brief: as §1
# AgLsb4 = biological target: AgLsb4
# Method in brief: as §1
# AgMyo5 = biological target: AgMyo5
# Method in brief: as §1
# AgNbp2 = biological target: AgNbp2
# Method in brief: as §1
# AgRvs167 = biological target: AgRvs167
# Method in brief: as §1
# AgSho1 = biological target: AgSho1
# Method in brief: as §1
# AgSla1-D1-D2 = biological target: AgSla1-D1-D2
# Method in brief: as §1
# AgSla1-D3 = biological target: AgSla1-D3
# Method in brief: as §1
# CaAbp1-D1 = biological target: CaAbp1-D1
# Method in brief: as §1
# CaAbp1-D2 = biological target: CaAbp1-D2
# Method in brief: as §1
# CaBbc1 = biological target: CaBbc1
# Method in brief: as §1
# CaBem1-D1 = biological target: CaBem1-D1
# Method in brief: as §1
# CaBzz1-D1 = biological target: CaBzz1-D1
# Method in brief: as §1
# CaBzz1-D2 = biological target: CaBzz1-D2
# Method in brief: as §1
# CaCyk3 = biological target: CaCyk3
# Method in brief: as §1
# CaFus1 = biological target: CaFus1
# Method in brief: as §1
# CaHof1 = biological target: CaHof1
# Method in brief: as §1
# CaHse1 = biological target: CaHse1
# Method in brief: as §1
# CaLsb1 = biological target: CaLsb1
# Method in brief: as §1
# CaLsb4 = biological target: CaLsb4
# Method in brief: as §1
# CaMyo5 = biological target: CaMyo5
# Method in brief: as §1
# CaNbp2 = biological target: CaNbp2
# Method in brief: as §1
# CaRvs167 = biological target: CaRvs167
# Method in brief: as §1
# CaRvs167-3 = biological target: CaRvs167-3
# Method in brief: as §1
# CaSho1 = biological target: CaSho1
# Method in brief: as §1
# CaSla1-D1-D2 = biological target: CaSla1-D1-D2
# Method in brief: as §1
# CaSla1-D3 = biological target: CaSla1-D3
# Method in brief: as §1
# ScAbp1 = biological target: ScAbp1
# Method in brief: as §1
# ScBbc1 = biological target: ScBbc1
# Method in brief: as §1
# ScBem1-D1 = biological target: ScBem1-D1
# Method in brief: as §1
# ScBzz1-D1 = biological target: ScBzz1-D1
# Method in brief: as §1
# ScBzz1-D2 = biological target: ScBzz1-D2
# Method in brief: as §1
# ScCyk3 = biological target: ScCyk3
# Method in brief: as §1
# ScFus1 = biological target: ScFus1
# Method in brief: as §1
# ScHof1 = biological target: ScHof1
# Method in brief: as §1
# ScHse1 = biological target: ScHse1
# Method in brief: as §1
# ScLsb1 = biological target: ScLsb1
# Method in brief: as §1
# ScLsb2 = biological target: ScLsb2
# Method in brief: as §1
# ScLsb3 = biological target: ScLsb3
# Method in brief: as §1
# ScLsb4 = biological target: ScLsb4
# Method in brief: as §1
# ScMyo3 = biological target: ScMyo3
# Method in brief: as §1
# ScMyo5 = biological target: ScMyo5
# Method in brief: as §1
# ScNbp2 = biological target: ScNbp2
# Method in brief: as §1
# ScPex13 = biological target: ScPex13
# Method in brief: as §1
# ScRvs167 = biological target: ScRvs167
# Method in brief: as §1
# ScSho1 = biological target: ScSho1
# Method in brief: as §1
# ScSla1-D1-D2 = biological target: ScSla1-D1-D2
# Method in brief: as §1
# ScSla1-D3 = biological target: ScSla1-D3
# Method in brief: as §1
# SpAbp1-D1 = biological target: SpAbp1-D1
# Method in brief: as §1
# SpBbc1 = biological target: SpBbc1
# Method in brief: as §1
# SpBzz1-D1 = biological target: SpBzz1-D1
# Method in brief: as §1
# SpBzz1-D2 = biological target: SpBzz1-D2
# Method in brief: as §1
# SpCyk3 = biological target: SpCyk3
# Method in brief: as §1
# SpHof1 = biological target: SpHof1
# Method in brief: as §1
# SpHof1-2 = biological target: SpHof1-2
# Method in brief: as §1
# SpHof1-3 = biological target: SpHof1-3
# Method in brief: as §1
# SpHse1 = biological target: SpHse1
# Method in brief: as §1
# SpLsb1 = biological target: SpLsb1
# Method in brief: as §1
# SpLsb4 = biological target: SpLsb4
# Method in brief: as §1
# SpMyo1 = biological target: SpMyo1
# Method in brief: as §1
# SpNbp2 = biological target: SpNbp2
# Method in brief: as §1
# SpPex13 = biological target: SpPex13
# Method in brief: as §1
# SpRvs167 = biological target: SpRvs167
# Method in brief: as §1
# SpSla1-D1-D2 = biological target: SpSla1-D1-D2
# Method in brief: as §1
# SpSla1-D3 = biological target: SpSla1-D3
# Method in brief: as §1
binder,measurement,setting,value
MKRSRPSRSIPYTTP,SPOT peptide array binding signal intensity,AgAbp1,92
same,SPOT peptide array binding signal intensity,AgBbc1,65.5
same,SPOT peptide array binding signal intensity,AgBem1-D1,152
same,SPOT peptide array binding signal intensity,AgBzz1-D1,53
same,SPOT peptide array binding signal intensity,AgBzz1-D2,22
same,SPOT peptide array binding signal intensity,AgCyk3,8
same,SPOT peptide array binding signal intensity,AgFus1,121
same,SPOT peptide array binding signal intensity,AgHof1,23.5
same,SPOT peptide array binding signal intensity,AgHse1,274
same,SPOT peptide array binding signal intensity,AgLsb1,3.5
same,SPOT peptide array binding signal intensity,AgLsb4,37
same,SPOT peptide array binding signal intensity,AgMyo5,3.25
same,SPOT peptide array binding signal intensity,AgNbp2,324
same,SPOT peptide array binding signal intensity,AgRvs167,2.5
same,SPOT peptide array binding signal intensity,AgSho1,30.5
same,SPOT peptide array binding signal intensity,AgSla1-D1-D2,21.5
same,SPOT peptide array binding signal intensity,AgSla1-D3,≤ 0
same,SPOT peptide array binding signal intensity,CaAbp1-D1,504
same,SPOT peptide array binding signal intensity,CaAbp1-D2,476
same,SPOT peptide array binding signal intensity,CaBbc1,347
same,SPOT peptide array binding signal intensity,CaBem1-D1,47.5
same,SPOT peptide array binding signal intensity,CaBzz1-D1,172
same,SPOT peptide array binding signal intensity,CaBzz1-D2,158
same,SPOT peptide array binding signal intensity,CaCyk3,108
same,SPOT peptide array binding signal intensity,CaFus1,334
same,SPOT peptide array binding signal intensity,CaHof1,≤ 0
same,SPOT peptide array binding signal intensity,CaHse1,55.5
same,SPOT peptide array binding signal intensity,CaLsb1,2.75
same,SPOT peptide array binding signal intensity,CaLsb4,590
same,SPOT peptide array binding signal intensity,CaMyo5,13.8
same,SPOT peptide array binding signal intensity,CaNbp2,421
same,SPOT peptide array binding signal intensity,CaRvs167,18.3
same,SPOT peptide array binding signal intensity,CaRvs167-3,2
same,SPOT peptide array binding signal intensity,CaSho1,250
same,SPOT peptide array binding signal intensity,CaSla1-D1-D2,60
same,SPOT peptide array binding signal intensity,CaSla1-D3,14
same,SPOT peptide array binding signal intensity,ScAbp1,20
same,SPOT peptide array binding signal intensity,ScBbc1,18.8
same,SPOT peptide array binding signal intensity,ScBem1-D1,7
same,SPOT peptide array binding signal intensity,ScBzz1-D1,27
same,SPOT peptide array binding signal intensity,ScBzz1-D2,23
same,SPOT peptide array binding signal intensity,ScCyk3,37
same,SPOT peptide array binding signal intensity,ScFus1,129
same,SPOT peptide array binding signal intensity,ScHof1,0.5
same,SPOT peptide array binding signal intensity,ScHse1,570
same,SPOT peptide array binding signal intensity,ScLsb1,10.2
same,SPOT peptide array binding signal intensity,ScLsb2,4
same,SPOT peptide array binding signal intensity,ScLsb3,320
same,SPOT peptide array binding signal intensity,ScLsb4,72
same,SPOT peptide array binding signal intensity,ScMyo3,10.5
same,SPOT peptide array binding signal intensity,ScMyo5,8
same,SPOT peptide array binding signal intensity,ScNbp2,620
same,SPOT peptide array binding signal intensity,ScPex13,10
same,SPOT peptide array binding signal intensity,ScRvs167,19.8
same,SPOT peptide array binding signal intensity,ScSho1,351
same,SPOT peptide array binding signal intensity,ScSla1-D1-D2,126
same,SPOT peptide array binding signal intensity,ScSla1-D3,43.5
same,SPOT peptide array binding signal intensity,SpAbp1-D1,507
same,SPOT peptide array binding signal intensity,SpBbc1,15.5
same,SPOT peptide array binding signal intensity,SpBzz1-D1,239
same,SPOT peptide array binding signal intensity,SpBzz1-D2,1.5
same,SPOT peptide array binding signal intensity,SpCyk3,14
same,SPOT peptide array binding signal intensity,SpHof1,50.2
same,SPOT peptide array binding signal intensity,SpHof1-2,30
same,SPOT peptide array binding signal intensity,SpHof1-3,244
same,SPOT peptide array binding signal intensity,SpHse1,177
same,SPOT peptide array binding signal intensity,SpLsb1,4.5
same,SPOT peptide array binding signal intensity,SpLsb4,580
same,SPOT peptide array binding signal intensity,SpMyo1,82.5
same,SPOT peptide array binding signal intensity,SpNbp2,224
same,SPOT peptide array binding signal intensity,SpPex13,16
same,SPOT peptide array binding signal intensity,SpRvs167,10.8
same,SPOT peptide array binding signal intensity,SpSla1-D1-D2,≤ 0
same,SPOT peptide array binding signal intensity,SpSla1-D3,7
